Myeloid diff MLP = promotes myeloid progenitor differentiation | ER-HoxA9 myeloid progenitors, lysozyme-GFP differentiation, flow cytometry | calls only at 10 µM | 1% of 360,000 active | AID 624256;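 active means normalized GFP-positive differentiation at or above the plate's own cutoff, the solvent-only control mean plus 3 SD; inconclusive means no clear call, values can overlap the other calls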;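 further: cells exposed to compound for four days before flow analysis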
RPL19A TOR yeast = modulators of TOR pathway RPL19A-GFP in S. cerevisiae | S. cerevisiae RPL19A-GFP strain, flow cytometry, 3 h; hits give low values | 0.3% of 330,000 active | AID 2025 | percent response vs DMSO, % at 10 µM;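 active means percent response vs DMSO below 50%; inconclusive means fewer than 70 events counted for the yeast strain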;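 further: median channel GFP fluorescence of the barcoded RPL19A-GFP strain; lower means less RPL19A-GFP as with rapamycin TOR inhibition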
AGP1-GFP MLPCN = modulators of TOR pathway AGP1-GFP in S. cerevisiae; S. cerevisiae AGP1-GFP multiplex flow cytometry, 3 h; GFP as percent of DMSO wells; GFP response vs DMSO, % at 10 µM; 0.02% of 320,000 active; AID 2066;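 active means GFP response relative to DMSO above a set limit, near screen average plus 3 SD, cut at about 150% in these data; inconclusive means fewer than 70 cells counted for the yeast strain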;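 further: median GFP channel fluorescence of the gated AGP1 strain per well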
CIT2-GFP yeast = modulators of TOR pathway CIT2-GFP in S. cerevisiae; 0.065% of 320,000 active; GFP response vs DMSO, % at 10 µM; S. cerevisiae CIT2-GFP strain, flow cytometry, 3 h; 100 means same as DMSO wells;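 active means GFP response relative to DMSO above a set limit, near the screen mean plus 3 SD, cut at about 150% in these data; inconclusive means Fewer than 70 cells measured for a yeast strain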;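 further: ratio of well median GFP fluorescence to mean of DMSO wells on the plate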
MEP2-GFP yeast = alters MEP2-GFP fluorescence in TOR pathway yeast screen; GFP response vs DMSO, % at 10 µM; S. cerevisiae MEP2-GFP strain, flow cytometry GFP, 3 h; 100% = DMSO control level; AID 2016; 0.51% of 330,000 active;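 active means GFP response versus DMSO above a set limit, roughly screen mean plus 3 SD, cut at about 180% in these data; inconclusive means fewer than 70 cells counted for a yeast strain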;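 further: median GFP fluorescence of the barcode-gated MEP2-GFP cells per well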
LAP4-GFP MLPCN = modulators of TOR pathway LAP4-GFP in S. cerevisiae; S. cerevisiae LAP4-GFP multiplex, flow cytometry GFP, 3 h; median GFP as percent of DMSO wells; GFP response vs DMSO, % at 10 µM; 0.34% of 320,000 active;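 active means GFP response vs DMSO above a set limit, about the screen mean plus 3 SD, cut at about 150% in these data; inconclusive means under 70 cell events counted for the yeast strain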
A number is an active result; 0 = inactive; ? = inconclusive; - = not tested or not shown; + = active, no number; [ ] = remark or other dose. Compounds with a hit are over-represented: about 1.8% of the library has one in this group of screens.

SMILES	Myeloid diff MLP	RPL19A TOR yeast	AGP1-GFP MLPCN	CIT2-GFP yeast	MEP2-GFP yeast	LAP4-GFP MLPCN
Nc1nc(-c2ccccc2)c(CC(=O)O)s1	0	-	-	-	-	-
CC(C)n1nnc2ccccc2c1=O	0	0	0	0	0	0
COc1ccc(C(=O)C2CCCN(Cc3ccc(C#CCCO)cc3)C2)cc1F (configuration not stated)	+	0	0	0	0	0
COc1ccc(-c2cc(C(=O)N3CCN(C(c4ccccc4)c4ccccc4)CC3)no2)cc1	0	41[may fluoresce violet]	?	?	201[may fluoresce violet]	0
C[C@H]1O[C@@H](n2cc(F)c(=O)[nH]c2=O)[C@H](O)[C@@H]1O	0	41[may fluoresce violet]	?	?	?	?
CCCC(=O)N(c1ccc(OCC)cc1)S(=O)(=O)c1ccc2c3c(cccc13)C(=O)N2C	+	0	0	0	0	0
COCCNC(=O)c1ccc(CS(=O)(=O)c2ccc(OC)cc2)o1	0	0	0	0	0	0
Cc1nc(Nc2ccc(Cl)cc2)c2nnn(Cc3ccccc3)c2n1	0	0	0	0	0	0
Cc1[nH]c2ccccc2c1/C=N/NC(=S)NC(C)C	+	0	0	0	0	0
CCc1cc(=O)oc2c(CNCc3ccc(OC)cc3OC)c(O)c(Cl)cc12	0	0	0	?	407[may fluoresce violet]	0
COc1ccc(/C=C/c2ccc3ccccc3[n+]2C)cc1OC	+	0	0	0	0	0
COC(=O)c1ccc(C)c(NC(=O)Cc2coc3cc(OC)ccc23)c1	+	0	0	0	0	0
CCCCCCC(=O)NNC(=O)c1c(O)c2ccccc2n(CC)c1=O	0	0	0	0	0	0
COc1ccccc1C1Nc2ccccc2NC2=C1C(=O)CC(C)(C)C2 (configuration not stated)	0	38[may fluoresce violet]	?	?	627[may fluoresce violet]	0
COc1ccccc1-n1c(SCc2cc(=O)oc3cc(O)ccc23)nc2ccccc2c1=O	0	0	0	0	0	0
Cc1ccc(N(C)S(=O)(=O)c2ccc3c(c2)CC(C)N3C(=O)C2CC2)cc1 (configuration not stated)	+	0	0	0	0	0
O=C(CNC(=O)c1ccc(C(F)(F)F)cc1)NC1CC1	0	0	0	0	0	0
Cc1c(-c2cccc(Cl)c2)nc2ccccc2c1C(=O)OCC(=O)Nc1ccc2c(c1)OCO2	0	0	0	0	0	0
COc1ccc(N2CC(C(=O)N[C@@H](C)C(=O)NC(C)c3ccccc3)CC2=O)cc1 (some centres not stated)	0	0	0	0	0	0
C(=N\Nc1nc(-c2ccccc2)cs1)/c1ccncc1	0	0	0	0	0	0
CCN(CC)CCNC(=O)CCCCn1c(=S)[nH]c2c([nH]c3ccc(OC)cc32)c1=O	0	0	-	0	0	0
O=C(C1CC1)N1CCc2cc(S(=O)(=O)N3CCN(c4ccccc4)CC3)ccc21	0	14.3[may fluoresce violet]	?	?	0	0
COc1cc(/C=N/NC(=O)C(C)Nc2n[nH]c(=O)[nH]c2=O)cc(OC)c1O (configuration not stated)	0	0	0	0	0	0
O=C1C2C3C=CC(C4CC34)C2C(=O)N1/N=C/c1ccc([N+](=O)[O-])o1 (configuration not stated)	?	0	0	0	0	158.4
COc1cc2c(cc1OC)CN(C(=O)NS(=O)(=O)c1ccc(C)cc1)CC2	0	47[may fluoresce violet]	0	?	582[may fluoresce violet]	0
CC(C)(C)c1ccc(S(=O)(=O)N2CCC(N3CCCCC3)CC2)cc1	0	0	0	0	0	0
c1ccc2c(c1)ncn2CCOCCOCCn1cnc2ccccc21	0	0	-	0	?	?
CCN1CCN(C2=CC3=CC(=C(C#N)C#N)CCC3CC2)CC1 (configuration not stated)	+	-	-	-	-	-
NNC(=O)c1[nH]c2ccc(Br)cc2c1-c1ccccc1	+	0	-	-	0	-

Bioassay records as filed in PubChem BioAssay.
